Screening data from PubChem.
Most compounds without a hit are left out; they make up all but 1.3% or so of the library.
CCHF vOTU inh: blocks the CCHF virus ovarian tumor domain protease; inhibition, % at 11.5 µM; 370,000 tested, 0.55% active; AID 651958; CCHFV vOTU protease, Pep-AMC fluorescence; in the data active = inhibition above about 30%; also: 0% = vehicle wells with enzyme and 100% = no enzyme wells
PrP UTR inh: inhibition of PrP 5' UTR reporter expression. 340,000 tested, 0.35% active. cell-based PrP 5' UTR mRNA reporter, plate reader. inhibition, % (no concentration beside the values); in the data active = inhibition above about 52%; also: 0 = median of the neutral control wells
SARS 3CLpro inh: SARS-CoV 3CLpro protease inhibition; P0C6X7; recombinant SARS-CoV 3CLpro, quenched FRET peptide cleavage; inhibition, % at 6 µM; 290,000 tested, 0.14% active; AID 1706; in the data active = inhibition above about 12%
PrPC TRFRET: inhibitors of human cell surface prion protein PrPC; inhibition, % at 13.8 µM; AID 720596; TR-FRET read-out; 370,000 tested, 0.43% active; in the data active = inhibition above about 24%; also: 0% = median of the test wells and 100% = reference compound wells
PrPC confirm: cell surface PrPC inhibition, TR-FRET confirmation | shares compounds with PrPC TRFRET | cell surface PrPC level | inhibition, % at 13.8 µM | 1,500 tested, 65% active | AID 743200; in the data active = inhibition above about 25%
LD9 cytotox: LD9 cell cytotoxicity, PrPc inhibitor counter-screen; shares compounds with PrPC TRFRET; LD9 cells cytotoxicity, luminescence viability; inhibition, % at 13.8 µM; 1,500 tested, 29% active; AID 743201; in the data active = inhibition above about 9.5%
* hit, by the source's call; nt = not tested or not shown.

SMILES	CCHF vOTU inh	PrP UTR inh	SARS 3CLpro inh	PrPC TRFRET	PrPC confirm	LD9 cytotox
NC(=O)c1ccc2c(=O)c(O)c(-c3cc(Cl)c(N)c(Cl)c3)[nH]c2c1	-20.3	-13.5	-5.2	28.8*	4.0	0.2
N=C1C(c2ccccc2)=C(O)CN1c1ccccc1	2.3	-19.9	-2.1	28.9*	7.8	-1.4
CC(C)(C)c1csc(NC(=O)c2ccc(Cl)s2)n1	18.5	-63.3	-1.7	40.3*	44.9*	-8.9
COc1cc(NC(=O)C2CCN(S(=O)(=O)c3ccc(Cl)cc3)CC2)ccc1-n1cnnn1	-4.9	5.2	-0.5	27.1*	20.8	14.7*
CCOc1ccc(C2NC(=O)NC(c3ccccc3)=C2C(C)=O)cc1OC (stereo unspecified)	-3.2	-6.2	2.8	26.6*	20.9	0.6
O=C(Cn1c(CC(=O)N2CCOCC2)nc2ccccc21)Nc1ccc2c(c1)OC(F)(F)O2	5.3	-10.3	7.5	2.3	nt	nt
Cc1ccc2[nH]c(=O)c(C(c3nnnn3C(C)(C)C)N(Cc3ccco3)CC3CCCO3)cc2c1 (stereo unspecified)	-3.7	-7.2	0.1	-0.7	nt	nt
CCc1nc2c(OCCC3CCCCC3)cccn2c1N(C)C(=O)c1cccs1	15.8	nt	nt	27.5*	17.3	-11.7
COc1ccc(Cl)cc1-c1n[nH]c(=S)o1	20.8	-19.6	-2.1	68.9*	84.5*	-0.6
Nn1c(SCc2cccc3ccccc23)nnc1-c1n[nH]c2c1CCC2	-4.7	nt	nt	0.2	nt	nt
CCOC(=O)N1CCN(S(=O)(=O)c2cccs2)CC1	17.1	-25.8	-0.2	11.2	nt	nt
Cc1ccccc1N1C(=O)CC(Sc2nnc(-c3ccccc3)o2)C1=O (stereo unspecified)	4.4	0.1	-1.3	30.3*	21.3	-2.0
COc1ccc2c(c1)c(/C=N/Nc1nc3ccccc3[nH]1)c(C)n2C	8.9	-49.8	-9.8	24.8*	6.1	26.6*
Cc1nonc1OCCNCCNc1ccc([N+](=O)[O-])cc1Cl	3.9	-4.8	-6.1	-12.9	nt	nt
Cc1c(-c2ccccc2)nc(N)c(C#N)c1-c1cccnc1	-3.0	-22.8	-4.4	0.4	nt	nt
Cc1cccc(OCc2n[nH]c(=S)o2)c1C	-4.1	-65.7	2.5	-1.0	nt	nt
N#CNC(=Nc1cccc(F)c1)SCc1ccccc1F	7.4	-4.7	-2.7	25.8*	16.8	7.7
CC(C)CNC(=S)NC1CC2CCCC(C1)N2Cc1ccco1 (stereo unspecified)	-10.6	-19.1	-2.6	5.3	nt	nt
O=c1cc(-c2cccc(F)c2)[nH]c2ccccc12	-2.6	19.3	-2.3	12.5	nt	nt
Brc1cc(Br)c2ncnc(N3CCCCC3)c2c1	6.4	-2.1	-2.7	75.5*	111.0*	-1.1
CN1CCSc2ccc(C(=O)NCc3ccccc3F)cc21	-76.7	-21.5	-6.9	16.6	nt	nt
Cc1nc(-c2ccc(NS(C)(=O)=O)cc2)cs1	4.6	12.2	2.1	7.8	nt	nt
Brc1ccc2ncnc(NCc3ccco3)c2c1	-15.0	-10.3	1.6	26.0*	32.3*	13.1*
C=CCSc1nc(N)c(C#N)c(-c2ccccc2)c1C#N	4.4	1.9	2.9	51.1*	9.8	-4.9
CNc1ncc(C(=O)c2ccc(Br)cc2)s1	12.6	-55.7	1.6	26.2*	45.7*	-2.2
SMILES	CCHF vOTU inh	PrP UTR inh	SARS 3CLpro inh	PrPC TRFRET	PrPC confirm	LD9 cytotox
CC(OC(=O)c1cc(=O)c2ccccc2o1)C(=O)Nc1ccc(N(C)C)cc1 (stereo unspecified)	0.0	-6.0	nt	-0.7	nt	nt
CN1CCN(S(=O)(=O)c2cccc(C(=O)Nc3cc(C(N)=O)cc(C(N)=O)c3)c2)CC1	-15.0	9.5	-6.6	30.0*	25.2*	4.0
COc1cc(C(=O)Nc2ccc3c(c2)OCO3)ccc1-n1cnnn1	26.9	5.2	-2.0	44.6*	32.1*	-0.6
O=[N+]([O-])c1ccc(Sc2cccc[n+]2[O-])c2nonc12	-15.9	-19.4	2.4	37.4*	73.0*	98.6*
CC(C)C[C@@H](CN1CCC[C@H]1CN1C(=O)C(=O)NC[C@@H]1Cc1ccccc1)N1C[C@H](Cc2ccc(O)cc2)N(CC2CCCCCC2)C(=O)C1=O	25.7	nt	nt	26.1*	23.9	1.4
COc1cccc(NC(=O)CCSc2ccc3ccccc3n2)c1	-9.1	-27.7	-2.4	67.7*	84.2*	-6.6
CCOc1ccc(/C(O)=C2/C(=O)C(=O)N(c3ccccn3)C2c2ccc(C)cc2)c(C)c1 (stereo unspecified)	13.2	-7.8	6.4	39.7*	51.8*	-2.9
CC(C)Nc1ncnc2ccc(Br)cc12	3.8	-4.7	-4.2	25.1*	33.6*	5.0
CCC(=O)c1ccc(CCCCCC(=O)O)s1	7.8	-4.6	-3.4	18.4	nt	nt
O=C(Nc1ccn(Cc2ccccc2F)n1)c1ccc(COc2ccc(Br)cc2)cc1	16.1	-14.0	3.0	32.2*	23.5	8.1
CC1CCN(c2ccc(C(=O)Nc3ccc4c(c3)OCO4)cc2[N+](=O)[O-])CC1	17.3	-5.7	2.4	73.5*	77.1*	4.2
COc1ccc(C(=O)Nc2ccc(-c3n[nH]c(=S)o3)cc2)cc1OC	-7.4	-15.1	-5.1	-1.1	nt	nt
Cc1cc(C)nc(N/N=C/c2c[nH]c3ccccc23)n1	3.9	-18.2	4.2	-1.0	nt	nt
CC(C)=CCn1c2ccc(NC(=O)NCc3ccc(F)cc3)cc2c(=O)n1C	-111.2	nt	nt	13.3	nt	nt
CC1=C(C(=O)OCC2CCCO2)C(c2ccncc2)C2=C(CCCC2=O)N1 (stereo unspecified)	-13.6	-10.9	-6.2	-1.4	nt	nt
CCc1ccc(OC(=O)CN2C(=O)c3ccccc3C2=O)cc1	-0.8	-24.1	6.8	6.6	nt	nt
COc1ccc(NC(=O)C2CC2)cc1-n1cnnn1	14.2	-26.6	-4.7	4.9	nt	nt
Cc1cc(C)c(S(=O)(=O)NCc2ccncc2)c(C)c1	5.3	-11.0	0.8	40.4*	34.6*	5.9
C=C1C[C@H]2[C@@H]3C=C(C)C4=CC(=O)CC[C@]4(C)[C@H]3CC[C@]2(C)[C@@]1(OC(C)=O)C(C)=O	4.3	-0.6	nt	-1.0	nt	nt
C=CCNc1oc(C2CCCC2)nc1C#N	-10.2	-18.0	nt	3.6	nt	nt
Cc1ccc2c(cnn2C(=O)CCC(=O)NCc2cccc(Br)c2)c1	0.9	-0.6	-7.5	6.8	nt	nt
O=C(OCC12CC3CC(CC(C3)C1)C2)c1ccc(NCc2cc(O)ccc2O)cc1	3.3	-22.8	nt	25.3*	26.0*	21.7*
CCCOc1ccccc1OCC(=O)N1CCN(S(=O)(=O)c2ccc(Cl)cc2)CC1	1.9	-16.9	nt	-7.0	nt	nt
CN(c1ccccc1)S(=O)(=O)c1ccc(NC(=O)c2nc(S(C)(=O)=O)ncc2Cl)cc1	-4.7	3.4	4.7	41.2*	93.3*	97.8*
Cc1ccc(S(=O)(=O)NC(=O)Nc2nccs2)cc1	5.4	-1.7	1.6	-4.9	nt	nt
Cc1ccc(CNC(=O)c2ccc(S(=O)(=O)N3CCCCC3)cc2)cc1	-7.8	-14.6	nt	17.0	nt	nt
